Test results: PubChem BioAssay (Tox21)
Records with an inconclusive call do not appear. The source made the active and inactive calls. Calls come from the whole dose curve.

Tested on: thyroid hormone receptor (rat, GH3 cells)
Experiment: qHTS assay to identify small molecule agonists of the thyroid receptor (TR) signaling pathway (AID 743066)
Details: GH3.TRE-Luc cells, TR agonist luciferase, 24 h; series mostly up to 83.9 µM; activation: at the top concentration
% is set by controls: 0 for no effect and ±100 for the full control effect.

**Q.** `CC(C)=CC=O` was tested. Which “activation” value did it give?
**A.** 0.125% [at 95.2 µM] (inactive)

**Q.** How did the “activation” value turn out when `CC(=O)Nc1ccc(N)cc1` was run?
**A.** 7.59% [at 95.2 µM] (inactive)

**Q.** For `O=C(N/N=C/c1ccc([N+](=O)[O-])o1)c1ccc(O)cc1`, which “activation” value is on record?
**A.** 0.0844% [at 39.4 µM] (inactive)

**Q.** How did the “activation” value turn out when `O=S1OCCO1` was run?
**A.** 1.19% [at 95.2 µM] (inactive)

**Q.** `CCOC(=O)CC(=O)C(=O)OCC` was tested. Which “activation” value did it give?
**A.** -0.949% (inactive)

**Q.** For `CC(COc1ccc(C(C)(C)C)cc1)OS(=O)OCCCl` (centres undefined), which “activation” value is on record?
**A.** 0.35% [at 95.2 µM] (inactive)

**Q.** With `CCCOC(=O)c1ccc(C(=O)OCCC)nc1` as the compound, how does the “activation” value read?
**A.** 7.27% (inactive)

**Q.** With `CCCCCCCCCCCCCCCCBr` as the compound, how does the “activation” value read?
**A.** -0.726% [at 39.4 µM] (inactive)

**Q.** Which “activation” value does the source give for `C=CC(=C)CCCC(C)(C)OC(C)=O` here?
**A.** -0.145% (inactive)

**Q.** `OCC1CC=CCC1` (centres undefined) was tested. Which “activation” value did it give?
**A.** -0.744% (inactive)

**Q.** Which outcome does the source give for `CO[C@H]1C=CO[C@@]2(C)Oc3c(C)c(O)c4c(O)c(c5c(c4c3C2=O)=NC2(CCN(CC(C)C)CC2)N=5)NC(=O)/C(C)=C\C=C/[C@H](C)[C@H](O)[C@@H](C)[C@@H](O)[C@@H](C)[C@H](OC(C)=O)[C@@H]1C` here?
**A.** inactive

**Q.** Which “activation” value does the source give for `CCCCCC=CCC=CCCCCCCCC(=O)OCC` here?
**A.** 0.111% (inactive)

**Q.** With `CC(=O)[C@H]1CC[C@H]2[C@@H]3C=CC4=CC(=O)CC[C@@]4(C)[C@@H]3CC[C@]12C` as the compound, how does the “activation” value read?
**A.** -5.06% [at 39.4 µM] (inactive)

**Q.** `CCCCCCCCCCCCCCC[C@H](O)[C@@H](N)CO` was tested. Which “activation” value did it give?
**A.** 1.1% (inactive)

**Q.** For `O=C(O)c1cccnc1C(=O)O`, which “activation” value is on record?
**A.** -0.426% (inactive)

**Q.** Which “activation” value does the source give for `Oc1ccc(Nc2ccccc2)cc1` here?
**A.** -6.46% (inactive)

**Q.** Which “activation” value does the source give for `CC1(C)C2=CCCC(C)(C)[C@]23CC[C@H]1C3` here?
**A.** -2.05% (inactive)

**Q.** For `COC(=O)[C@@H]1CC2=CC(=O)CC[C@]2(C)[C@@]23O[C@@H]2C[C@@]2(C)[C@@H](CC[C@@]24CCC(=O)O4)[C@H]13`, which “activation” value is on record?
**A.** -1.32% (inactive)

**Q.** `COCC(O)CO` (centres undefined) was tested. Which “activation” value did it give?
**A.** 0.0654% [at 95.2 µM] (inactive)

**Q.** Which “activation” value does the source give for `CCC(=O)OC/C=C/c1ccccc1` here?
**A.** 0.588% (inactive)

**Q.** With `O=C(CCC1CCN(Cc2ccccc2)CC1)c1ccc2c(c1)NCCCC2` as the compound, how does the “activation” value read?
**A.** -6.71% (inactive)

**Q.** With `CCc1cccc(N(C)C(N)=Nc2cccc3ccccc23)c1` as the compound, how does the “activation” value read?
**A.** -6.49% (inactive)

**Q.** Which “activation” value does the source give for `O=Cc1c(Cl)cccc1Cl` here?
**A.** 0.731% [at 95.2 µM] (inactive)

**Q.** Which “activation” value does the source give for `c1cnc2c(n1)CCCC2` here?
**A.** 0.137% (inactive)

**Q.** `C[Si]1(C)O[Si](C)(C)O[Si](C)(C)O1` was tested. Which “activation” value did it give?
**A.** 0.285% (inactive)

**Q.** How did the “activation” value turn out when `COC(OC)(C(=O)c1ccccc1)c1ccccc1` was run?
**A.** -0.933% (inactive)

**Q.** `CC(C)CCCC(=O)O` was tested. Which “activation” value did it give?
**A.** -0.115% (inactive)

**Q.** With `CCCOCCOCCO` as the compound, how does the “activation” value read?
**A.** 0.794% (inactive)

**Q.** `CC1CN(c2cc3c(cc2F)c(=O)c(C(=O)O)cn3-c2ccc(F)cc2F)CCN1` (centres undefined) was tested. Which “activation” value did it give?
**A.** -0.0498% (inactive)

**Q.** `CC(C)(CCl)c1ccccc1` was tested. Which “activation” value did it give?
**A.** 0.0733% (inactive)

**Q.** Which “activation” value does the source give for `Nc1ccc(Cl)cc1[N+](=O)[O-]` here?
**A.** -0.688% (inactive)

**Q.** With `CC(Cl)C(Cl)Cl` (centres undefined) as the compound, how does the “activation” value read?
**A.** 0.925% (inactive)

**Q.** Which “activation” value does the source give for `Cc1nc2ccccc2s1` here?
**A.** 0.388% [at 95.2 µM] (inactive)

**Q.** How did the activation turn out when `C=CCCCCCCCCCCCCCCCC` was run?
**A.** -0.275% [at 8.08 µM] (inactive)
